Experimental data taken from ChEMBL document CHEMBL4513216, “Probing the Open Global Health Chemical Diversity Library for Multistage-Active Starting Points for Next-Generation Antimalarials” (ACS Infect Dis, 2020).
The whole screen tested about 69,000 compounds, of which about 8,600 (12%) showed an effect of 50% or more. This is one part of a sample in which strong results are shown more often than they occur.

tested on: Plasmodium berghei; experiment: Screen against P. berghei liver stage (PbLuc), transformed with Luciferase, at 10uM; format: functional, HepG2; conditions: tested at 10 uM

Question: Which INHIBITION does the source give for `CCOCC1c2c(cnn2CC2CC2)CCN1C(=O)c1ccncn1` (configuration not stated) here?
Answer: Its INHIBITION is 6.72%.

Question: Which INHIBITION does the source give for `CCS(=O)(=O)N1CCc2ncnc(C)c2CC1` here?
Answer: Its INHIBITION is 42.3%.

Question: Which INHIBITION does the source give for `c1ccc(-c2nc(CN3CCCC(Cn4cncn4)C3)cs2)cc1` (configuration not stated) here?
Answer: The INHIBITION was -7.35%.

Question: Which INHIBITION does the source give for `CN(C)C(=O)CN1C[C@H]2CC[C@@H](C1)N(Cc1cccc(Cl)c1Cl)C2` here?
Answer: The INHIBITION was 61.8%.

Question: How did the INHIBITION turn out when `Cc1ncc2c(n1)CN(CC1CCCCO1)CC2` (configuration not stated) was run?
Answer: The INHIBITION was 3.17%.

Question: Which INHIBITION does the source give for `c1ncn(CC2CCCN(Cc3csc(-c4ccsc4)n3)C2)n1` (configuration not stated) here?
Answer: Its INHIBITION is -12.2%.

Question: Which INHIBITION does the source give for `Cc1ccc(NC2CCN(C(=O)c3cccnc3O)CC2)nn1` here?
Answer: The INHIBITION was 16.8%.

Question: For `Cc1csc(N2CCCN(C(=O)CCNc3ncccn3)CC2)n1`, which INHIBITION is on record?
Answer: The INHIBITION was 7.12%.

Question: How did the INHIBITION turn out when `Cc1cc(C)n(CCCC(=O)N2CCc3ncc(Cl)cc3C2)n1` was run?
Answer: Its INHIBITION is -50.2%.

Question: `CCOc1ccc(N2CCCN=C2NC(=O)c2cccc(C)c2)cc1` was tested. Which INHIBITION did it give?
Answer: Its INHIBITION is 54%.

Question: With `COCC1CN(Cc2ccc(OC)cc2)Cc2nn(C)cc21` (configuration not stated) as the compound, how does the INHIBITION read?
Answer: Its INHIBITION is 93.3%.

Question: With `COc1ccc(C(=O)NCCCn2ccnc2)c(OC)n1` as the compound, how does the INHIBITION read?
Answer: The INHIBITION was 26.6%.

Question: How did the INHIBITION turn out when `CC(C)Cc1cc(CN2C[C@@H]3CC[C@H]2CN(Cc2cscn2)C3)n[nH]1` was run?
Answer: The INHIBITION was 39.9%.

Question: For `Cc1cc(C)n(C2CN(CC(=O)N(C)Cc3ccc(C)o3)C2)n1`, which INHIBITION is on record?
Answer: Its INHIBITION is 71.9%.

Question: Which INHIBITION does the source give for `CCC1=N[C@@]2(CC[C@@H]3CN(C(=O)Nc4ccccc4)C[C@@H]32)C(=O)N1CC` here?
Answer: The INHIBITION was 8.67%.

Question: For `Cn1cccc1C(=O)N1C[C@@H]2C[C@@H](c3nnc(C4CC4)o3)O[C@@H]2C1`, which INHIBITION is on record?
Answer: Its INHIBITION is 43.9%.

Question: With `COCCN(C)Cc1nc(-c2cccc(F)c2F)oc1C` as the compound, how does the INHIBITION read?
Answer: The INHIBITION was 51.9%.

Question: For `CC(C)c1nc(C2CCCN(C(=O)CCn3cncn3)C2)no1` (configuration not stated), which INHIBITION is on record?
Answer: The INHIBITION was 31.2%.

Question: How did the INHIBITION turn out when `CC(=O)N1CCCC(c2ccnc(Nc3cnccn3)c2)C1` (configuration not stated) was run?
Answer: Its INHIBITION is -9%.

Question: Which INHIBITION does the source give for `CCN(CC)S(=O)(=O)CC(=O)N1CCc2ccc(Cl)cc21` here?
Answer: Its INHIBITION is 26.8%.

Question: How did the INHIBITION turn out when `CCC1=NC(SCC(=O)c2ccc(OC)cc2)c2cc(CC)sc2N1` (configuration not stated) was run?
Answer: Its INHIBITION is 36.6%.

Question: Which INHIBITION does the source give for `CCCc1nc(N(C)CCN2CCCCCC2)c2cnn(C)c2n1` here?
Answer: The INHIBITION was 53%.

Question: Which INHIBITION does the source give for `COc1cccc2c1OCC(NC(=O)NCCc1ccccn1)C2` (configuration not stated) here?
Answer: The INHIBITION was 59.1%.

Question: `Cc1cc(C(=O)N2CCc3nnc(N(C)C)cc3C2)c(C)n1C1CC1` was tested. Which INHIBITION did it give?
Answer: Its INHIBITION is 19.4%.

Question: How did the INHIBITION turn out when `Cc1ccc(C(C)NCc2cn(CCC(N)=O)c3ccccc23)cc1C` (configuration not stated) was run?
Answer: Its INHIBITION is 27.7%.

Question: How did the INHIBITION turn out when `CC1=N[C@@]2(CC[C@@H]3CN(Cc4ccccc4)C[C@@H]32)C(=O)N1CC1CC1` was run?
Answer: Its INHIBITION is -13.4%.

Question: For `CCc1nn(C)c(Cl)c1CN1CCC(c2cc(O)nc(C)n2)CC1`, which INHIBITION is on record?
Answer: The INHIBITION was 3.96%.

Question: `O=C(NCC1(c2cccs2)CCCCC1)N1CCOC(CO)C1` (configuration not stated) was tested. Which INHIBITION did it give?
Answer: Its INHIBITION is -39.4%.

Question: `O=C(c1ccsc1)N1CCc2onc(COc3ccccn3)c2C1` was tested. Which INHIBITION did it give?
Answer: The INHIBITION was 45.8%.

Question: Which INHIBITION does the source give for `O=C(CCn1ccc2ccccc21)N1CCN(Cc2cccnc2)CC1` here?
Answer: The INHIBITION was 64.9%.

Question: `CC(C)(C)c1nc(CN2CCOC(Cn3cccn3)C2)no1` (configuration not stated) was tested. Which INHIBITION did it give?
Answer: Its INHIBITION is -29.1%.

Question: How did the INHIBITION turn out when `Cc1cc(C)cc(OCC(O)CN2CCN(c3nccs3)CC2)c1` (configuration not stated) was run?
Answer: Its INHIBITION is 53.4%.

Question: Which INHIBITION does the source give for `OCC(O)CSCc1ccc(Cl)cc1Cl` (configuration not stated) here?
Answer: Its INHIBITION is 53.9%.

Question: With `Nc1nc2c(c(N3CCN(C(=O)c4cccs4)CC3)n1)CCCC2` as the compound, how does the INHIBITION read?
Answer: Its INHIBITION is 72.5%.

Question: `CCn1cnnc1CCNC(=O)c1ccc(Br)cc1F` was tested. Which INHIBITION did it give?
Answer: The INHIBITION was 25.5%.

Question: How did the INHIBITION turn out when `O=c1ccc2c(n1Cc1cccnc1)CCN(CC1CCOC1)CC2` (configuration not stated) was run?
Answer: Its INHIBITION is -5.63%.

Question: Which INHIBITION does the source give for `CCN(CC)C(=O)Cn1ccc2cc(NC(=O)C3CCCCC3)ccc21` here?
Answer: Its INHIBITION is -3.202%.

Question: `Cc1cccc(CNC(=O)Nc2ccn(CCCC(=O)N(C)C)n2)c1` was tested. Which INHIBITION did it give?
Answer: The INHIBITION was -6.52%.

Question: With `COCC(O)CN1CCC(=O)N(Cc2ccco2)Cc2ccccc21` (configuration not stated) as the compound, how does the INHIBITION read?
Answer: Its INHIBITION is 24.5%.

Question: How did the INHIBITION turn out when `O=C(O)[C@@H]1CN(C(=O)CN2CCCCCC2)C[C@H]1c1ccccc1` was run?
Answer: The INHIBITION was -6.21%.

Question: How did the INHIBITION turn out when `Cc1cccc(NS(=O)(=O)c2cc3c(c(C(=O)O)c2)OCCO3)c1` was run?
Answer: Its INHIBITION is 7.27%.

Question: `CN(C)CC(=O)N1CCOC2(CCCN(c3ncccc3F)C2)C1` (configuration not stated) was tested. Which INHIBITION did it give?
Answer: Its INHIBITION is 21.8%.

Question: How did the INHIBITION turn out when `Cc1nn(C)c(C)c1C1COCCN1C(=O)CSC(C)(C)C` (configuration not stated) was run?
Answer: The INHIBITION was 37.6%.

Question: `COCC1CC2(CCN(c3cccc(C)n3)CC2)CN1c1ncccn1` (configuration not stated) was tested. Which INHIBITION did it give?
Answer: Its INHIBITION is 46.6%.

Question: For `CO[C@@H]1CCC[C@@H](NC(=O)c2cccc(F)c2)[C@H]1O`, which INHIBITION is on record?
Answer: The INHIBITION was 28.2%.

Question: With `Cn1nccc1-c1cccc(CC2CCN(S(C)(=O)=O)C2)n1` (configuration not stated) as the compound, how does the INHIBITION read?
Answer: Its INHIBITION is 12.905%.

Question: `Cc1ccnc(NC(=O)C2CCN(CCCn3ccnc3)CC2)c1` was tested. Which INHIBITION did it give?
Answer: Its INHIBITION is 61.9%.

Question: Which INHIBITION does the source give for `CN(CCNC(=O)c1cnc(-c2ccccc2)nc1)S(C)(=O)=O` here?
Answer: The INHIBITION was 57.1%.

Question: Which INHIBITION does the source give for `Cc1ccc(O)c(CNc2cccc(OCCF)c2)n1` here?
Answer: Its INHIBITION is 9.91%.

Question: For `CNC(=O)CCc1cc(C)nc(C2CCN(C(=O)CN(C)C)CC2)c1`, which INHIBITION is on record?
Answer: The INHIBITION was 4.9%.

Question: How did the INHIBITION turn out when `COc1ccc(NC(C)=O)cc1S(=O)(=O)Nc1ccon1` was run?
Answer: The INHIBITION was 35.7%.

Question: Which INHIBITION does the source give for `CSc1cccc(CN(C)C(=O)CN2CCN(c3ncccn3)CC2)c1` here?
Answer: Its INHIBITION is 10.6%.

Question: Which INHIBITION does the source give for `CCN1CCc2[nH]nc(C(=O)N3CCCC3C)c2C1` (configuration not stated) here?
Answer: Its INHIBITION is -65.2%.

Question: How did the INHIBITION turn out when `Cc1c(CNCC(C)Oc2cccnc2)c2ccccc2n1CC(N)=O` (configuration not stated) was run?
Answer: Its INHIBITION is -36.6%.

Question: Which INHIBITION does the source give for `Cc1nccn1CCCNc1nccnc1C#N` here?
Answer: Its INHIBITION is 12.9%.

Question: Which INHIBITION does the source give for `CCc1noc(C(C)N2CCN(C(=O)CN3CCOCC3)CC2)n1` (configuration not stated) here?
Answer: The INHIBITION was -25.8%.

Question: `CC(C)c1nccc(N2CCN(CC(=O)N3CCOCC3)CC2)n1` was tested. Which INHIBITION did it give?
Answer: The INHIBITION was -0.96%.

Question: `Nc1nc(NCCO)cc(N2CCc3c([nH]c4ccccc34)C2)n1` was tested. Which INHIBITION did it give?
Answer: The INHIBITION was 78.5%.

Question: How did the INHIBITION turn out when `CC(=O)N1CCCN(C(=O)c2ccc(Sc3ccccn3)cc2)CC1` was run?
Answer: The INHIBITION was -0.217%.

Question: How did the INHIBITION turn out when `O=C(O)C1(Oc2ccc(Cl)cc2)CCN(C2CCOCC2)CC1` was run?
Answer: The INHIBITION was 24.7%.

Question: Which INHIBITION does the source give for `CN1CCN(Cc2ccc(-c3ccc4[nH]ccc4c3)nc2)CC1` here?
Answer: Its INHIBITION is 27.5%.

Question: For `NC(=O)c1cc(C2CCCN(C(=O)CCc3ccsc3)C2)n[nH]1` (configuration not stated), which INHIBITION is on record?
Answer: Its INHIBITION is 56.6%.

Question: For `Clc1cc(CN2CCCCC2Cn2cncn2)c2ncccc2c1` (configuration not stated), which INHIBITION is on record?
Answer: Its INHIBITION is -9.83%.

Question: With `CN(Cc1cc(Br)cn1C)C(=O)c1ccsc1` as the compound, how does the INHIBITION read?
Answer: The INHIBITION was -82.2%.

Question: How did the INHIBITION turn out when `CC(CNc1cncc(-n2cccn2)n1)N(C)c1ccccc1` (configuration not stated) was run?
Answer: The INHIBITION was 10%.

Question: Which INHIBITION does the source give for `Cn1ccnc1SCCNc1nccc(C(F)(F)F)n1` here?
Answer: The INHIBITION was -1.16%.

Question: With `O=C(c1nsc(Cl)c1Cl)N1CCc2nc3sccc3c(=O)n2CC1` as the compound, how does the INHIBITION read?
Answer: Its INHIBITION is -14.1%.

Question: `COCCCNC(=O)Cc1cc(-c2ccccc2)on1` was tested. Which INHIBITION did it give?
Answer: Its INHIBITION is -34.3%.

Question: `CNC(=O)CCNC(=O)CCc1c(C)nc2cc(O)nn2c1C` was tested. Which INHIBITION did it give?
Answer: Its INHIBITION is 29.2%.

Question: With `CN(c1ccc(C(C)(C)C)cc1)S(=O)(=O)c1cc(C(=O)O)cs1` as the compound, how does the INHIBITION read?
Answer: The INHIBITION was 20.6%.

Question: For `c1cncc(N2CCOCC3(CN(Cc4cccs4)CCO3)C2)c1` (configuration not stated), which INHIBITION is on record?
Answer: Its INHIBITION is 53.2%.

Question: For `O=C(c1cscn1)N1CCC2(CC1)CN(c1ccccn1)CCO2`, which INHIBITION is on record?
Answer: Its INHIBITION is 34.6%.
